From PubChem BioAssay
MOR-DOR inv ag: mu-delta opioid heterodimer inverse agonism | P35372+P41143 | cell-based MOR-DOR heterodimer luminescence | inhibition, % at 9.3 µM | 340,000 compounds, 0.21% hits | AID 504357; in the data active means inhibition above about 22%, passing the limit was not always enough;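 further: 0% = cells with DMSO and 100% = wells without cells with DMSO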
Target sequence (P35372 whole entry, looked up): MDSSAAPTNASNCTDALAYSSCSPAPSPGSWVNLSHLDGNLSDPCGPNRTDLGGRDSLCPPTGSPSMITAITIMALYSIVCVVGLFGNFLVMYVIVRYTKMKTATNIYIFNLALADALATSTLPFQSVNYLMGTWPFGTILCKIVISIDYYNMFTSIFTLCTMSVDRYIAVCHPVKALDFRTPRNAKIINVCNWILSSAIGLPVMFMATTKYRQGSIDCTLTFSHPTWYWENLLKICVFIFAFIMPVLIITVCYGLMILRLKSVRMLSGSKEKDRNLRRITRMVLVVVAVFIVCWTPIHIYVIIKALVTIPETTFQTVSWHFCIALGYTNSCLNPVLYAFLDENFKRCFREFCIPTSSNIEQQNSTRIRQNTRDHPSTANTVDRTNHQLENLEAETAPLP
Target sequence (P41143 whole entry, looked up): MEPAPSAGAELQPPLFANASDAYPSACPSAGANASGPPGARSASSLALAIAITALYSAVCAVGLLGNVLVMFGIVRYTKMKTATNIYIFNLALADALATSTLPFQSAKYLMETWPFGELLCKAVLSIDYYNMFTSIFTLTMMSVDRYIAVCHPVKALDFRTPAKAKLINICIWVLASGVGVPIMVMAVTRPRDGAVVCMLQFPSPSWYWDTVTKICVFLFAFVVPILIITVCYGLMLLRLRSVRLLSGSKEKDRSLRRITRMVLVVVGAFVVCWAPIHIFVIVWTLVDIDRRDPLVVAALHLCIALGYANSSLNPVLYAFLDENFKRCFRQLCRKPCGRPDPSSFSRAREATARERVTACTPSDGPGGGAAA
HTR5A inv ctr: counter-screen for OPRM1-OPRD1 inverse agonists: human HTR5A inverse agonism. P47898. HTR5A cell line, luminescence. inhibition, % at 9.3 µM. 340,000 compounds, 0.083% hits. AID 504634; in the data active means inhibition mostly above about 23%, no sharp cut-off; inactive means mostly below about 18%;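 further: 0% = cells with DMSO and 100% = no-cell wells with DMSO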
HTR5A ag: activates human HTR5A in OPRM1-OPRD1 agonist counter-screen; 340,000 compounds, 0.61% hits; activation, % at 9.3 µM; HTR5A agonist assay, luminescence, cell-based; in the data active means activation mostly above about 9.5%, no sharp cut-off; inactive means mostly below about 7.6%;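 further: 0% = cells with vehicle only and 100% = reference agonist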
OPRM1-OPRD1 ag: OPRM1-OPRD1 heterodimerization agonism; P35372+P41143; cells, luminescence; activation, % at 9.3 µM; 340,000 compounds, 0.3% hits; AID 504326; in the data active means activation above about 18%;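 further: 0% = vehicle-treated cells and 100% = reference agonist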
MOR-DOR inv conf: OPRM1-OPRD1 heterodimer inverse agonism, confirmation; shares compounds with MOR-DOR inv ag; AID 504900; inhibition, % at 9.3 µM; cells expressing OPRM1/OPRD1 heterodimer, luminescence; 580 compounds, 20% hits; in the data active means inhibition above about 32%;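 further: 0% = cells with DMSO and 100% = wells lacking cells with DMSO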
HTR5A inv count: inverse agonist of human HTR5A in OPRM1-OPRD1 counter-screen; shares compounds with MOR-DOR inv ag; HTR5A-expressing cells, luminescence, inverse agonism; inhibition, % at 9.3 µM; 580 tested, under 10 active; AID 504914; call rule not given here;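 further: 0% = cells with DMSO and 100% = no-cell wells with DMSO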
* marks the source's active call; other numbers are inactive results. Shown are actives, neighbours in structure and some others; about 1.1% of the full set was active somewhere.

For Cc1nn2c(nc1=O)NNC2(C)C(C)(C)C (stereo not given) the results were MOR-DOR inv ag 16.3, HTR5A inv ctr -14.2, HTR5A ag 5.0 and OPRM1-OPRD1 ag -3.1.
`Cc1ccc(C(=O)COC(=O)CN2C(=O)C3C4CCC(C4)C3C2=O)cc1[N+](=O)[O-]` (stereo not given) gave MOR-DOR inv ag 53.4*, HTR5A inv ctr 22.8, HTR5A ag -6.4, OPRM1-OPRD1 ag -8.6, MOR-DOR inv conf -31.8 and HTR5A inv count 4.9.
COc1cccc(-c2ccc(NC(=O)C3CCCN(CCCn4cccn4)C3)cc2)c1 (stereo not given) was read as MOR-DOR inv ag 0.8, HTR5A inv ctr -45.7, HTR5A ag 4.3 and OPRM1-OPRD1 ag -0.1.
`O=C1C(=O)N(CC(=O)N2CCCC2)c2ccccc21` gave MOR-DOR inv ag 28.2, HTR5A inv ctr 4.7, HTR5A ag 2.2 and OPRM1-OPRD1 ag -5.4.
`CN(C)CC1CC/C(=C\c2ccc(O)cc2)C1=O` (stereo not given) gave MOR-DOR inv ag 41.3*, HTR5A inv ctr 24.0, HTR5A ag -6.3, OPRM1-OPRD1 ag -9.4, MOR-DOR inv conf inactive and HTR5A inv count -26.0.
Screening O=[N+]([O-])c1c(NCCCO)cc(Sc2nc3ccccc3s2)c2nonc12 returned MOR-DOR inv ag 34.6*, HTR5A inv ctr 2.4, HTR5A ag -5.0, OPRM1-OPRD1 ag -6.1, MOR-DOR inv conf 29.9 and HTR5A inv count 12.2.
Screening Nc1c(C(=O)Nc2ccc(S(=O)(=O)N3CCCC3)cc2)sc2nc3cc4c(cc3cc12)CCC4 returned MOR-DOR inv ag -12.7, HTR5A inv ctr 15.0, HTR5A ag 0.2 and OPRM1-OPRD1 ag 1.9.
CCN(CC(=O)Nc1c(F)cccc1F)C(=O)c1cccc(-n2cnnn2)c1 was read as MOR-DOR inv ag -10.8, HTR5A inv ctr 14.0, HTR5A ag -7.6 and OPRM1-OPRD1 ag 1.7.
Screening Cc1ccc2nsnc2c1NC(=S)NC(=O)c1ccco1 returned MOR-DOR inv ag 7.7, HTR5A inv ctr 3.8, HTR5A ag -1.5 and OPRM1-OPRD1 ag -1.4.
O=C1Cc2cccc3cccc1c23 was read as MOR-DOR inv ag 29.7*, HTR5A inv ctr -7.6, HTR5A ag -2.5, OPRM1-OPRD1 ag -5.2, MOR-DOR inv conf 12.2 and HTR5A inv count -16.9.
For Oc1ccccc1C=NN1CCCCCC1 the results were MOR-DOR inv ag -8.9, HTR5A inv ctr 3.6, HTR5A ag -0.9 and OPRM1-OPRD1 ag 1.8.
`CCC(=O)OCCNc1cc(Sc2nc3ccccc3[nH]2)c2nonc2c1[N+](=O)[O-]` gave MOR-DOR inv ag 43.0*, HTR5A inv ctr -8.9, HTR5A ag -9.7, OPRM1-OPRD1 ag -8.3, MOR-DOR inv conf -10.1 and HTR5A inv count -8.5.
For Cc1cc(C(=O)N/N=C/c2cc(Br)cc([N+](=O)[O-])c2O)c2ccccc2n1 the results were MOR-DOR inv ag 22.0*, HTR5A inv ctr 10.8, HTR5A ag -3.2, OPRM1-OPRD1 ag -3.9, MOR-DOR inv conf -0.9 and HTR5A inv count 6.8.
CC(=O)Nc1ccc(C(=O)OCC(=O)c2ccc(S(=O)(=O)N3CCCCC3)cc2)cc1 was read as MOR-DOR inv ag -18.2, HTR5A inv ctr -8.0, HTR5A ag -3.2 and OPRM1-OPRD1 ag 3.4.
For CSCc1cc(N2CCOCC2)nc(SCc2ccc(Cl)c(Cl)c2)n1 the results were MOR-DOR inv ag -28.8, HTR5A inv ctr -12.7, HTR5A ag 4.9 and OPRM1-OPRD1 ag 5.1.
`C=CCOC1COC2C(OCC=C)COC12` (stereo not given) gave MOR-DOR inv ag 7.7, HTR5A inv ctr 11.0, HTR5A ag -2.8 and OPRM1-OPRD1 ag -1.5.
`ON1C2CCCCC2N(O)C1c1ccccc1C(F)(F)F` (stereo not given) gave MOR-DOR inv ag 43.8*, HTR5A inv ctr 8.9, HTR5A ag -3.5, OPRM1-OPRD1 ag -7.8, MOR-DOR inv conf -51.6 and HTR5A inv count 10.2.
O=[N+]([O-])c1cccc(/C=N/NS(=O)(=O)c2ccccc2)c1 was read as MOR-DOR inv ag 38.4*, HTR5A inv ctr -10.9, HTR5A ag -0.5, OPRM1-OPRD1 ag -7.5, MOR-DOR inv conf 21.0 and HTR5A inv count 0.1.
O=c1c2cc(Cl)ccc2[nH]c(=S)n1Cc1ccccn1 was read as MOR-DOR inv ag 72.2*, HTR5A inv ctr 23.1, HTR5A ag -8.7, OPRM1-OPRD1 ag -12.0, MOR-DOR inv conf 55.2* and HTR5A inv count 9.7.
`CCOCCCNC(=O)CS(=O)(=O)Cc1nc(-c2cccc(OC)c2)oc1C` gave MOR-DOR inv ag -3.1, HTR5A inv ctr 20.1, HTR5A ag -8.4 and OPRM1-OPRD1 ag 0.7.
`CC(C)n1ncc2c(C(=O)NCCc3ccc(F)cc3)cc(C3CC3)nc21` gave MOR-DOR inv ag -19.2, HTR5A inv ctr 15.5, HTR5A ag 7.8 and OPRM1-OPRD1 ag 3.5.
Screening CCOc1ccc(Cl)cc1S(=O)(=O)N1CCC(C(=O)NCc2ccco2)CC1 returned MOR-DOR inv ag 5.8, HTR5A inv ctr 4.3, HTR5A ag -1.8 and OPRM1-OPRD1 ag -1.0.
O=C(c1ccc(-c2cccc(C(F)(F)F)c2)o1)N1CCCCCCC1 was read as MOR-DOR inv ag -13.7, HTR5A inv ctr -9.8, HTR5A ag 3.6 and OPRM1-OPRD1 ag 2.6.
For CCCCCCC[C@@H](C/C=C/CCC(=O)N(C)C/C(=C/Cl)C/C(=C\C(=O)N1C[C@H](O)CC1=O)OC)OC the results were MOR-DOR inv ag -0.1, HTR5A inv ctr -13.4, HTR5A ag 3.6 and OPRM1-OPRD1 ag 0.0.
Cc1ccc(N=C2C(=O)Nc3c(C)cccc32)cc1 was read as MOR-DOR inv ag 55.2*, HTR5A inv ctr 13.7, HTR5A ag -3.6, OPRM1-OPRD1 ag -11.0, MOR-DOR inv conf 31.6* and HTR5A inv count 8.9.
For Cc1ccc(N=C2C(=O)Nc3ccccc32)c(C)c1 the results were MOR-DOR inv ag 54.1*, HTR5A inv ctr 13.0, HTR5A ag -3.3, OPRM1-OPRD1 ag -9.8, MOR-DOR inv conf 21.3 and HTR5A inv count 1.9.
COCC(C)OC(=O)c1c(N)n(CC(C)C)c2nc3ccccc3nc12 (stereo not given) was read as MOR-DOR inv ag 58.5*, HTR5A inv ctr 3.0, HTR5A ag 7.6, OPRM1-OPRD1 ag -11.2, MOR-DOR inv conf 36.8* and HTR5A inv count 11.5.
For CC(=O)Nc1ccc(C(=O)N(C)C(C(=O)Nc2ccccc2)c2ccccn2)cc1 (stereo not given) the results were MOR-DOR inv ag 16.0, HTR5A inv ctr 11.3, HTR5A ag -3.1 and OPRM1-OPRD1 ag -3.1.
`O=C(CN1C(=O)C2C3C=CC(C3)C2C1=O)OCC(=O)c1ccc(Cl)c([N+](=O)[O-])c1` (stereo not given) gave MOR-DOR inv ag 77.9*, HTR5A inv ctr 21.2, HTR5A ag -8.4, OPRM1-OPRD1 ag -14.1, MOR-DOR inv conf 83.8* and HTR5A inv count 19.0.
